# Measurements as given in publication PMC4336329 (PLoS ONE, 2015).
# The campaign covered roughly 310,000 compounds. About 14,000 (4.5%) showed an effect of 50% or more. Effects have a minus sign here. For the sample, strong results were picked, then their nearest neighbours and some compounds at random.
# Target: human ether-à-go-go-related gene (hERG) potassium channel (human, UniProt Q12809)
# Assay: primary screen, population patch clamp on CHO cells stably expressing hERG; higher = less effect of the substance
# 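Note: peak tail current of the secondary pulse compared with the same well before compound.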
# Sequence of human ether-à-go-go-related gene (hERG) potassium channel (Q12809 whole entry, looked up): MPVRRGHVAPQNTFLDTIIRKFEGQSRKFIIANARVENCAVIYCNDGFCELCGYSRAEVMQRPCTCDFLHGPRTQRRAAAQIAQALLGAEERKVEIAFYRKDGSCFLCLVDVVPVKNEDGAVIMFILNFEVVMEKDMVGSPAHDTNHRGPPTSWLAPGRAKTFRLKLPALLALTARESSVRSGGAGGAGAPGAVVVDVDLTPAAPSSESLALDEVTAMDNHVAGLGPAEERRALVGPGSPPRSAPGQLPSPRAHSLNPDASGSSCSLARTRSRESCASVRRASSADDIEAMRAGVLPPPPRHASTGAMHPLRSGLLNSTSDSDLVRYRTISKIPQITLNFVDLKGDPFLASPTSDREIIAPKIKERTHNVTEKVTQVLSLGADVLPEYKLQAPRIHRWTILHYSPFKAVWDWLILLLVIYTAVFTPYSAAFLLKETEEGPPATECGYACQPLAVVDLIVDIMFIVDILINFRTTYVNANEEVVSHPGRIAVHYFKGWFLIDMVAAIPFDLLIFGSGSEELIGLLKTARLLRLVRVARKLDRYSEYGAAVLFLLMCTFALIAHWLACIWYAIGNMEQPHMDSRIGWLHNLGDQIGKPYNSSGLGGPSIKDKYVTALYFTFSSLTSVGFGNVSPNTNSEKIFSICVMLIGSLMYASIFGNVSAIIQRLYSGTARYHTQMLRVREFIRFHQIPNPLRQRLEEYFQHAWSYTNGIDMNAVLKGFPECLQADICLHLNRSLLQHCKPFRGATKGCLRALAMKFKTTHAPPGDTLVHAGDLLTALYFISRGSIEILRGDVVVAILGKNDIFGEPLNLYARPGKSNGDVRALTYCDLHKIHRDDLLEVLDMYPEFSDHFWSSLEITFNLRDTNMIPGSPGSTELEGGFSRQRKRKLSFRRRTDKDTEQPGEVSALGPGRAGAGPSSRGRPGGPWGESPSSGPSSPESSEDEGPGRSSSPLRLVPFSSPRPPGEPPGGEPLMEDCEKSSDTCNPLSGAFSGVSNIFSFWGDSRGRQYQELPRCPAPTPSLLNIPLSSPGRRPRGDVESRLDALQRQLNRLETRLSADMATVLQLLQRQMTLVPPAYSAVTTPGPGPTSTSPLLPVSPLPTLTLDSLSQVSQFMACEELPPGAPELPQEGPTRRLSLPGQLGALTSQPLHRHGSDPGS
row,SMILES,"hERG current change (%, negative = inhibition) at 10uM [%]"
1,O=C(NC1CC(=O)N(c2ccccc2)C1)C(=O)c1c[nH]c2ccccc12 (stereo not shown),-11.1
2,O=C(NCC(=O)N1CCN(C(=O)c2ccco2)CC1)c1ccccc1,-7.74
3,C[C@H]1CN(Cc2ccccc2)C(=O)[C@@H]1CC(=O)NCc1ccccc1,1.31
4,CCOC(=O)Cn1c(Br)nc2c1c(=O)[nH]c(=O)n2C,-58
5,C=CCOC(=O)C1=C(C)NC(=O)NC1c1ccc2c(c1)OCO2 (stereo not shown),-11.9
6,CCCCN(CCCC)CC(O)CN(c1cc([N+](=O)[O-])ccc1OC)S(=O)(=O)c1ccccc1 (stereo not shown),-67
7,C/C(=N\NC(=O)c1ccccc1O)c1ccc(NC(=O)c2ccccc2)cc1,15.3
8,CC(C)(C)c1ccc(C(=O)NNC(=O)CCc2ccccc2)cc1,7.16
9,Cc1ccc(S(=O)(=O)CC(=O)Nc2cccc(C)n2)cc1,6.48
10,CCN(C1CCCCC1)S(=O)(=O)c1ccc(S(=O)(=O)NCc2ccncc2)cc1,-4.63
11,COC(=O)CN1C(C)=Nc2ccc(C)cc2C1c1ccccc1 (stereo not shown),-43.1
12,COc1ccc(N(C)S(=O)(=O)c2cccc(C(=O)NC3CCCC3)c2)cc1,-9.64
13,COc1ccc(C(=O)N/C(=C\c2cn(S(=O)(=O)N(C)C)c3ccccc23)C(=O)N2CCN(C)CC2)cc1,-50.8
14,COc1cc(OC)cc(C(=O)NCC2CCCN(Cc3ccc(SC)cc3)C2)c1 (stereo not shown),-72.3
15,O=C(Nc1ccc(CN2CCOCC2)cc1)c1ccc(N2CCCC2)c([N+](=O)[O-])c1,-21.4
16,O=C(CCCSc1nc2ccccc2[nH]1)NCc1ccccc1Cl,-19.3
17,Cc1cc(C)c2nc(-c3ccccn3)cc(C(=O)n3cccn3)c2c1,22.9
18,CC(=O)Nc1ccc(OC(=O)Oc2ccc(NC(C)=O)cc2)cc1,0.315
19,Cc1ccc(C)c(S(=O)(=O)N2CCN(C(=O)c3ccc(-n4cncn4)c([N+](=O)[O-])c3)CC2)c1,-72.1
20,O=C(NCCCN1CCOCC1)c1ccccc1NS(=O)(=O)c1ccc(F)cc1,-41.5
21,Cc1ccc(C(=O)Nc2ccccn2)cc1S(=O)(=O)N1CCOCC1,-5.72
22,COc1ccc([C@H]2CC(=O)C=C(c3ccccc3)C2)cc1OC,-3.04
23,CCCN(CCC)Cc1c(C(=O)OCC)nnn1-c1nonc1N,-12.7
24,CCOC(=O)C1CCCN(C(=O)c2cc(-c3ccccc3)nc3ccccc23)C1 (stereo not shown),-9.9
25,CC/C(=N\O)c1ccc(OC)c(OC)c1,21.1
26,Cc1c(NC(N)=O)c(=O)n(-c2ccccc2)n1C,3.79
27,COc1ccc(NC(=O)CCNS(=O)(=O)c2ccc3c(c2)c(=O)n(C)c(=O)n3C)cc1,-2.03
28,COc1ccccc1C(=O)Nc1ccnn1C1CCN(C(=O)C(C)(C)C)CC1,-50.4
